Test results from PubChem BioAssay (EPA / NIEHS).
Results filed as inconclusive are left out. Calls of active or inactive are those of the source. Rule for the calls, unless noted: active = hit-call score of the fitted dose curve at least 0.9, where 1 is the maximum; inactive = score below 0.9.

Experiments:
[1] = ATG_NF_kB_CIS: Attagene CIS-FACTORIAL HepG2 Assay for human Nuclear Factor Kappa B (NF-kB) (AID 2282991); details: HepG2 Attagene cis-factorial NF-kB reporter mRNA; actives raise or lower the signal
Procedure, shortened: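 Multiplexed cis-reporter assay in transiently transfected HepG2. 24 h treatment; RNA isolated, RT-PCR, labelled fragments resolved by CE. DMSO baseline.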

[2] = ATG_NRF2_ARE_CIS: Attagene CIS-FACTORIAL HepG2 Assay for human Nuclear Factor Erythroid 2 Related Factor 2 (NFR2) response to Antioxidant Response Elements (ARE) (AID 2282992); details: HepG2 Attagene ARE/NRF2 reporter, transcription factor activity; actives raise or lower the signal
Procedure, shortened: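 Endogenous transcription factor activity read out as reporter transcript levels (RT-PCR plus capillary electrophoresis, fluorescence) in transiently transfected HepG2 cells. Measured at 24 h after dosing; gain or loss of signal fitted versus DMSO.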

[3] = ATG_Oct_MLP_CIS: Attagene CIS-FACTORIAL HepG2 Assay for human Octamer-Binding Transcription Factor (Oct) (AID 2282993); details: HepG2 Attagene cis-factorial Oct reporter, mRNA; actives raise or lower the signal
Procedure, shortened: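 HepG2 cells transiently transfected with cis-element-driven reporter transcription units (endogenous TF activity); 24 h compound exposure. Reporter mRNA quantified by RT-PCR, 6-FAM labelling, HpaI digestion and capillary electrophoresis; bidirectional fit versus DMSO baseline.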

[4] = biological target: Cellular tumor antigen p53 (Homo sapiens) (UniProt P04637); test: ATG_p53_CIS: Attagene CIS-FACTORIAL HepG2 Assay for human p53 Transcription Factor (AID 2282994); details: HepG2 p53 cis-element reporter, Attagene mRNA; actives raise or lower the signal
Sequence of Cellular tumor antigen p53 (Homo sapiens) (P04637 whole entry, looked up): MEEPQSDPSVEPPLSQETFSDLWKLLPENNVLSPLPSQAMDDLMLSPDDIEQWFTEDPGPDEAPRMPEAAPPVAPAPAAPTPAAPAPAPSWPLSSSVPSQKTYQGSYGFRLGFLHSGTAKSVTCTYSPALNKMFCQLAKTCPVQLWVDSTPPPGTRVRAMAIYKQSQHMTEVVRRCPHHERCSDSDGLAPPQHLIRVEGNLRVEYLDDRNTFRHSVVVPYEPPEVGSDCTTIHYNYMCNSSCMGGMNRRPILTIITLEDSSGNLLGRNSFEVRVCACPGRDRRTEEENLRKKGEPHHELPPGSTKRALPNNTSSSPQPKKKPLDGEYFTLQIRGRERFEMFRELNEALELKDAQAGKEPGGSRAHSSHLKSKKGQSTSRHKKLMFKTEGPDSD
Procedure, shortened: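 Endogenous p53 activity read in transiently transfected HepG2 from a cis-element-driven reporter transcript after 24 h exposure. RNA reverse-transcribed, PCR-amplified, fluorescently labelled and sized by capillary electrophoresis; gain or loss fitted against DMSO baseline.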

[5] = BSK_3C_TissueFactor: BioMAP Diversity Plus: 3C Assay for Tissue Factor Biomarker Activity (AID 2282997); details: BioMAP 3C HUVEC, tissue factor biomarker readout; actives raise or lower the signal
Procedure, shortened: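 Readout: Tissue Factor ELISA. Cells: human primary umbilical vein endothelium. Time: 24 h after dosing. Analysis: bidirectional fit, DMSO baseline.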

[6] = BSK_3C_uPAR: BioMAP Diversity Plus: 3C Assay for Urokinase-type plasminogen activator receptor (uPAR) Biomarker Activity (AID 2282998); details: BioMAP 3C HUVEC, uPAR biomarker ELISA; actives raise or lower the signal
Procedure, shortened: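 Primary human umbilical vein endothelial cells, 3C system; surface uPAR measured by ELISA 24 h after dosing. Cytotoxicity via SRB total protein in parallel cultures; bidirectional fit against DMSO.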

[7] = BSK_3C_VCAM1: BioMAP Diversity Plus: 3C Assay for Vascular cell adhesion molecule 1 (VCAM1) Biomarker Activity (AID 2282999); details: BioMAP 3C HUVEC, VCAM1 ELISA, cytokine-stimulated; actives raise or lower the signal
Procedure, shortened: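 Vascular primary endothelium (human umbilical vein) was exposed to chemicals and assayed 24 h later. VCAM-1 levels came from ELISA, with DMSO serving as baseline for bidirectional fitting.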

[8] = BSK_4H_Eotaxin3: BioMAP Diversity Plus: 4H Assay for Eotaxin 3 Biomarker Activity (AID 2283000); details: primary human endothelial cells (HUVEC); actives raise or lower the signal
Procedure, shortened: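 HUVEC, 24 h post-dose, ELISA for Eotaxin-3/CCL26. Gain or loss of signal fitted bidirectionally vs DMSO baseline.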

[9] = biological target: human Peroxisome Proliferator-activated Receptor alpha (PPARa), PPARA (gene 5465) (UniProt Q07869); test: ATG_PPARa_TRANS: Attagene TRANS-FACTORIAL HepG2 Assay for human Peroxisome Proliferator-activated Receptor alpha (PPARa) (AID 2283001; active = hit-call score of the fitted dose curve at least 0.9, where 1 is the maximum;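 for AC50: potency for gain of reporter signal over DMSO so agonist or activator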)
Sequence of human Peroxisome Proliferator-activated Receptor alpha (PPARa), PPARA (gene 5465) (Q07869 whole entry, looked up, the tested form may be a part): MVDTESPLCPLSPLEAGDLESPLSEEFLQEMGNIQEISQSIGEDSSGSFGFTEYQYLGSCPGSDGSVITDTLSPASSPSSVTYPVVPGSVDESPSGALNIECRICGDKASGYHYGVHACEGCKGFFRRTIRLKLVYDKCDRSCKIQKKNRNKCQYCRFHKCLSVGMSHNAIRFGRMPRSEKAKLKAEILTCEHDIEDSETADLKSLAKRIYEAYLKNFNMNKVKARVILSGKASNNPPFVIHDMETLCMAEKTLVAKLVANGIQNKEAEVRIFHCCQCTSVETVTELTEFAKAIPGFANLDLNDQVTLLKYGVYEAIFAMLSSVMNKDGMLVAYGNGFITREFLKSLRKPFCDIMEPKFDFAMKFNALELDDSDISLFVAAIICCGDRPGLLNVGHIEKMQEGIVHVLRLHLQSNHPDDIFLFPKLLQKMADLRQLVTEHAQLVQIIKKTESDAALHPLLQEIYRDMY
Procedure, shortened: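 Exposure: 24 h, transiently transfected HepG2 cells. Endpoint: GAL4-UAS reporter mRNA, RT-PCR with capillary electrophoresis fluorescence. Baseline: DMSO; increases fitted.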

[10] = biological target: human Peroxisome Proliferator-activated Receptor delta (PPARd), PPARD (gene 5467) (UniProt Q03181); test: ATG_PPARd_TRANS: Attagene TRANS-FACTORIAL HepG2 Assay for human Peroxisome Proliferator-activated Receptor delta (PPARd) (AID 2283002; active = hit-call score of the fitted dose curve at least 0.9, where 1 is the maximum)
Sequence of human Peroxisome Proliferator-activated Receptor delta (PPARd), PPARD (gene 5467) (Q03181 whole entry, looked up, the tested form may be a part): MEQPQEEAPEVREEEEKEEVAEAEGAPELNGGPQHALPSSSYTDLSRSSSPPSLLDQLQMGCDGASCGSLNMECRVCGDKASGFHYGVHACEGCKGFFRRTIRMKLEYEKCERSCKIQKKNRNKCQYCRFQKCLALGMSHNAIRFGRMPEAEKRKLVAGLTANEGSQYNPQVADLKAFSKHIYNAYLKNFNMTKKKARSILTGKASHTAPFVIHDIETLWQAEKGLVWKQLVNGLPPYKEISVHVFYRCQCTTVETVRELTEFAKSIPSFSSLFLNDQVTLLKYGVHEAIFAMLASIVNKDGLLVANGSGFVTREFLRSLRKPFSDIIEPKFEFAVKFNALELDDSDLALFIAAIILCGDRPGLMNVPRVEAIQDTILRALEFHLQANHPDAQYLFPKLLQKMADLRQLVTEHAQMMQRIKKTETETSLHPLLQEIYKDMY
Procedure, shortened: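 Measured quantity: GAL4-UAS reporter transcript induction in HepG2 after 24 h chemical dosing, with NR-Gal4 chimeras supplied by transient transfection. Detection by RT-PCR and capillary electrophoresis; upward fit against DMSO.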

[11] = read-out: Intercellular Adhesion Molecule 1 (ICAM1), ICAM1 (gene 3383); test: BSK_3C_ICAM1: BioMAP Diversity Plus: 3C Assay for Intercellular Adhesion Molecule 1 (ICAM1) Biomarker Activity (AID 2283003); details: primary human endothelial cells (HUVEC); actives raise or lower the signal
Procedure, shortened: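 ELISA read-out of ICAM-1; HUVEC (primary human), 3C system, 24 h post-dosing; bidirectional fit vs DMSO baseline.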

[12] = BSK_3C_Proliferation: Cell Proliferation Assessment in the BioMAP Diversity Plus: 3C Assay (AID 2283006); details: primary human endothelial cells (HUVEC);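 for AC50: potency may reflect either rise or fall in cell number versus DMSO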
Procedure, shortened: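 HUVEC, sub-confluent; 48 h chemical exposure; 10% TCA fix, 0.1% SRB stain, A560 total protein. Gain or loss of signal fitted both directions vs DMSO control.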

[13] = biological target: Peroxisome proliferator-activated receptor gamma (Homo sapiens) (UniProt P37231); test: ATG_PPARg_TRANS: Attagene TRANS-FACTORIAL HepG2 Assay for human Peroxisome Proliferator-activated Receptor-gamma (PPARg) (AID 2283007; active = hit-call score of the fitted dose curve at least 0.9, where 1 is the maximum)
Sequence of Peroxisome proliferator-activated receptor gamma (Homo sapiens) (P37231 whole entry, looked up): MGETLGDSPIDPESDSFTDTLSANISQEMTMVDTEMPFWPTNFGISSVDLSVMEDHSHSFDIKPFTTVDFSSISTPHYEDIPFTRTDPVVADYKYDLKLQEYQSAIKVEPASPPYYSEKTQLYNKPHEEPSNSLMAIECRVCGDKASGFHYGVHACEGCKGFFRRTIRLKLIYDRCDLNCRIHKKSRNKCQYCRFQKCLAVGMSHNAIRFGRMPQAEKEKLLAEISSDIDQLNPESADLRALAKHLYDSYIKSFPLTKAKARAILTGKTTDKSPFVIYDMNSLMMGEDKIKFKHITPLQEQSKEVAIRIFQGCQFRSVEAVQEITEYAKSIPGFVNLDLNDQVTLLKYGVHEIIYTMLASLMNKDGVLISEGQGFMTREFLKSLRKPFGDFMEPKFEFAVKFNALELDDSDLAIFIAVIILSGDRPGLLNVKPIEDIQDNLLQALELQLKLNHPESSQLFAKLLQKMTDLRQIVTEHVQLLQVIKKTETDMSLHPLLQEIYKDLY
Procedure, shortened: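 Human hepatoma HepG2, transient MRTU transfection, 24 h treatment. mRNA reporter signal by RT-PCR plus capillary electrophoresis, fluorescence detection; fitted for increase over DMSO negative control.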

[14] = biological target: human RAR-related Orphan Receptor beta (RORb), RORB (gene 6096) (UniProt Q92753); test: ATG_RORb_TRANS: Attagene TRANS-FACTORIAL HepG2 Assay for human RAR-related Orphan Receptor beta (RORb) (AID 2283010; active = hit-call score of the fitted dose curve at least 0.9, where 1 is the maximum)
Sequence of human RAR-related Orphan Receptor beta (RORb), RORB (gene 6096) (Q92753 whole entry, looked up, the tested form may be a part): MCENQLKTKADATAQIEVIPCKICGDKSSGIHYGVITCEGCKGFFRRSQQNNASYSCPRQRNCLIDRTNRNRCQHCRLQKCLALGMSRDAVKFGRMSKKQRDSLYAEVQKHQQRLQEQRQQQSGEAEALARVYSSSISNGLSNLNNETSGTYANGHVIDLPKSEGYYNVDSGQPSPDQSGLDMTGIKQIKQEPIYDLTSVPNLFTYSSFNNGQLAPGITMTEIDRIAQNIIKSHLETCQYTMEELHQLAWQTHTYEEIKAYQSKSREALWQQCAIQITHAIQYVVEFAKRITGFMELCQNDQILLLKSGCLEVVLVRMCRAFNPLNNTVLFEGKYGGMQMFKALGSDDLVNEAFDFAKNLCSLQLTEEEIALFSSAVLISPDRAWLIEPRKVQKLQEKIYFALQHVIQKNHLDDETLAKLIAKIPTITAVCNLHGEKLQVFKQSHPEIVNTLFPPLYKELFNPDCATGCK
Procedure, shortened: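 HepG2, transient MRTU transfection (GAL4-UAS reporters, exogenous NR-Gal4 chimeras); 24 h compound exposure; total RNA → RT-PCR → 6-FAM primer extension → HpaI digest → CE fluorescence. Positive direction vs DMSO baseline.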

[15] = biological target: human RAR-related Orphan Receptor gamma (RORg), RORC (gene 6097) (UniProt P51449); test: ATG_RORg_TRANS: Attagene TRANS-FACTORIAL HepG2 Assay for human RAR-related Orphan Receptor gamma (RORg) (AID 2283011; active = hit-call score of the fitted dose curve at least 0.9, where 1 is the maximum)
Sequence of human RAR-related Orphan Receptor gamma (RORg), RORC (gene 6097) (P51449 whole entry, looked up, the tested form may be a part): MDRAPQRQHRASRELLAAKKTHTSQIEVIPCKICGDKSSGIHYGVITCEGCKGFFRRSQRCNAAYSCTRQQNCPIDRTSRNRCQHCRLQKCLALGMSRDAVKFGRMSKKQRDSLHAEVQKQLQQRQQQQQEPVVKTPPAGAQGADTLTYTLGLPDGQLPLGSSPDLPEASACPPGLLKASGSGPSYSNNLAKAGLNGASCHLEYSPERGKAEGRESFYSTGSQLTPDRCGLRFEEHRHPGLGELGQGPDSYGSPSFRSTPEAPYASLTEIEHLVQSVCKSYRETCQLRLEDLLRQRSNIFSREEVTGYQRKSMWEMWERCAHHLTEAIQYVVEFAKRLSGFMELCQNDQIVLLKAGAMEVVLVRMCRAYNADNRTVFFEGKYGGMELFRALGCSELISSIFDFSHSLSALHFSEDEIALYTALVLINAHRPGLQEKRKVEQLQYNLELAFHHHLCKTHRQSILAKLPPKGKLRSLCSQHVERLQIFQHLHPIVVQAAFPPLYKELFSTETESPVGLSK
Procedure, shortened: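 Readout: reporter transcript induction (RT-PCR, fluorescent primer extension, capillary electrophoresis) after 24 h compound exposure of transiently transfected HepG2 cells carrying a RORg-Gal4 chimera and GAL4-UAS reporters; DMSO served as baseline, with increasing signal fitted.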

[16] = biological target: Retinoic acid receptor RXR-alpha (Homo sapiens) (UniProt P19793); test: ATG_RXRa_TRANS: Attagene TRANS-FACTORIAL HepG2 Assay for human Retinoid X Receptor alpha (RXRa) (AID 2283012; active = hit-call score of the fitted dose curve at least 0.9, where 1 is the maximum)
Sequence of Retinoic acid receptor RXR-alpha (Homo sapiens) (P19793 whole entry, looked up, the tested form may be a part): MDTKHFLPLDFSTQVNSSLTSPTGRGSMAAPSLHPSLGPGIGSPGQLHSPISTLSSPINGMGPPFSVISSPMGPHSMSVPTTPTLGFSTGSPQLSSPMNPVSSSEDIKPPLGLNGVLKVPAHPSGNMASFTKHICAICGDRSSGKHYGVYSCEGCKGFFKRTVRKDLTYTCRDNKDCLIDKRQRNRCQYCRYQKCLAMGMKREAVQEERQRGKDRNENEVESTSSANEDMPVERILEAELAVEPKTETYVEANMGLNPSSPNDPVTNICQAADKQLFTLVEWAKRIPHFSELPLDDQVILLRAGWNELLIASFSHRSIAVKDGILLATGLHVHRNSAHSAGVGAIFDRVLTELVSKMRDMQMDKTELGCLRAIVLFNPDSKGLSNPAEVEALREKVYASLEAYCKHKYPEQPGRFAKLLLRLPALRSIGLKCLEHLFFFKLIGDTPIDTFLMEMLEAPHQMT
Procedure, shortened: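 Read-out: fluorescent reporter-transcript fragments quantified by capillary electrophoresis after RT-PCR. Transiently transfected HepG2 cells carrying GAL4-UAS reporters and NR-GAL4 chimeras were exposed to chemical for 24 h; activity scored as increase over DMSO.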

[17] = biological target: human Thyroid Receptor alpha (THRa1), THRA (gene 7067) (UniProt P10827); test: ATG_THRa1_TRANS: Attagene TRANS-FACTORIAL HepG2 Assay for human Thyroid Receptor alpha (THRa1) (AID 2283014; active = hit-call score of the fitted dose curve at least 0.9, where 1 is the maximum)
Sequence of human Thyroid Receptor alpha (THRa1), THRA (gene 7067) (P10827 whole entry, looked up, the tested form may be a part): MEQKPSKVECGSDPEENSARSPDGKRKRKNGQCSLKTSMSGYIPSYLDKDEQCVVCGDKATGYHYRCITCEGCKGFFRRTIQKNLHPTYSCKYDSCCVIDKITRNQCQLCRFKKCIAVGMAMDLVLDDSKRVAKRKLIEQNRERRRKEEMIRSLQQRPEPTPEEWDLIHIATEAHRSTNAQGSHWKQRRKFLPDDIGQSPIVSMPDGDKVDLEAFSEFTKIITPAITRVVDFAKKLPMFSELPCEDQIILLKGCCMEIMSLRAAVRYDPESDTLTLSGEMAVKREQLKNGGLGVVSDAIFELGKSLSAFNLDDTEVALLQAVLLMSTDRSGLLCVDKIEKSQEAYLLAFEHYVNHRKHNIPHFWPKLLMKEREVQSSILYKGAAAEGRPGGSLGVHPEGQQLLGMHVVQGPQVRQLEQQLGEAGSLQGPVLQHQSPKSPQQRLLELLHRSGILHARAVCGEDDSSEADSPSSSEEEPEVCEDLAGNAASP
Procedure, shortened: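 HepG2 cells transiently transfected with multiplexed GAL4-UAS reporter units for exogenous chimeric THRa1-Gal4; reporter mRNA measured 24 h after dosing by RT-PCR, 6-FAM labelling, HpaI digestion and capillary electrophoresis. Gain-of-signal fitted versus DMSO baseline.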

[18] = biological target: Nuclear receptor subfamily 1 group I member 2 (Homo sapiens) (UniProt O75469); test: ATG_PXR_TRANS: Attagene TRANS-FACTORIAL HepG2 Assay for human Pregnane X Receptor (PXR) (AID 2283008; active = hit-call score of the fitted dose curve at least 0.9, where 1 is the maximum)
Procedure, shortened: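 Transactivation by exogenous PXR–GAL4 fusion measured as reporter transcript induction after 24 h compound treatment of transfected human HepG2 cells. Read-out via RT-PCR and capillary electrophoresis of labelled fragments, fitted upward relative to DMSO.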

[19] = biological target: human Retinoic Acid Receptor gamma (RARg), RARG (gene 5916) (UniProt P13631); test: ATG_RARg_TRANS: Attagene TRANS-FACTORIAL HepG2 Assay for human Retinoic Acid Receptor gamma (RARg) (AID 2283009; active = hit-call score of the fitted dose curve at least 0.9, where 1 is the maximum)
Sequence of human Retinoic Acid Receptor gamma (RARg), RARG (gene 5916) (P13631 whole entry, looked up, the tested form may be a part): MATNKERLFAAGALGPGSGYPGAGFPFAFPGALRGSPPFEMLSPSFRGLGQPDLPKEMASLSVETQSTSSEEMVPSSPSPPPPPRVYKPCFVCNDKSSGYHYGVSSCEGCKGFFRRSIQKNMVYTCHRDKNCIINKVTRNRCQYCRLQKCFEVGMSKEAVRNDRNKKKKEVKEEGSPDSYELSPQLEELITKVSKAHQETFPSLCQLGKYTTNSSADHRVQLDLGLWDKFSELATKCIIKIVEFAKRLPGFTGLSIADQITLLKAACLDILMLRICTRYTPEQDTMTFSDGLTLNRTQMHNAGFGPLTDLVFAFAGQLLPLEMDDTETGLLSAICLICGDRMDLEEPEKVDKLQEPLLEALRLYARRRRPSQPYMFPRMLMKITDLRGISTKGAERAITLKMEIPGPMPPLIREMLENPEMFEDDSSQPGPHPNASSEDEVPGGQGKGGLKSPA
Procedure, shortened: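 Readout: reporter transcript levels via RT-PCR, 6-FAM primer-extension labelling, HpaI digestion and capillary electrophoresis. Cells: HepG2 carrying transfected RARg-GAL4 chimera plus UAS reporter set. Dosing 24 h; DMSO negative control.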

[20] = biological target: human Retinoid X Receptor beta (RXRb), RXRB (gene 6257) (UniProt P28702); test: ATG_RXRb_TRANS: Attagene TRANS-FACTORIAL HepG2 Assay for human Retinoid X Receptor beta (RXRb) (AID 2283013; active = hit-call score of the fitted dose curve at least 0.9, where 1 is the maximum)
Sequence of human Retinoid X Receptor beta (RXRb), RXRB (gene 6257) (P28702 whole entry, looked up, the tested form may be a part): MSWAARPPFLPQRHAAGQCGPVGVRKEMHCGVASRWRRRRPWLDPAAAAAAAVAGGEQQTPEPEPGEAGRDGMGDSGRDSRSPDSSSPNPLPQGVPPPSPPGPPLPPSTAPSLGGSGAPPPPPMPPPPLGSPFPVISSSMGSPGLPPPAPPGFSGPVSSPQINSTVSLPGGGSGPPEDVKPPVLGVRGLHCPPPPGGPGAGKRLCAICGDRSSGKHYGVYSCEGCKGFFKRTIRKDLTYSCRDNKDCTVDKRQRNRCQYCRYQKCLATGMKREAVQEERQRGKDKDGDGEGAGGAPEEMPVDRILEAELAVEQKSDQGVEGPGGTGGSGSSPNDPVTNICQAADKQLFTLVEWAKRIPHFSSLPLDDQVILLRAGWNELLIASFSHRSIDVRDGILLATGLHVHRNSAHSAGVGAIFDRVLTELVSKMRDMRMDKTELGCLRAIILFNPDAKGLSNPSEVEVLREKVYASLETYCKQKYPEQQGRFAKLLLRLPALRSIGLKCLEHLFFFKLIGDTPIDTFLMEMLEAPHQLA
Procedure, shortened: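 Read-out: reporter mRNA induction via RT-PCR plus capillary electrophoresis fluorescence, analysed as signal increase relative to DMSO. Cells were human HepG2, transiently transfected with GAL4-UAS reporter constructs and chimeric receptor-Gal4 fusions, dosed for 24 h.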

Measured: AC50

COc1ccc(/C=C/S(=O)(=O)NC(=O)c2ccc(C)cc2Cl)cc1
inactive: [1] | [2] | [3] | [4] | [5] | [6] | [7] | [8] | [9] | [10] | [11] | [14] | [15] | [16]
active: [12] 7.08 µM | [13] 23.7 µM

O=C1CCC(N2C(=O)c3ccccc3C2=O)C(=O)N1 (stereo unspecified)
inactive: [1] | [2] | [3] | [4] | [5] | [6] | [8] | [10] | [11] | [12] | [13] | [17]

CC(C)CCO
inactive: [1] | [2] | [3] | [4] | [5] | [6] | [8] | [9] | [11] | [12] | [13] | [18] | [19] | [15] | [16] | [20] | [17]

O=C1CCCCCN1
active: [9] 3.37 µM
inactive: [1] | [2] | [3] | [4] | [5] | [6] | [7] | [8] | [10] | [11] | [12] | [19] | [15] | [16]

O=C(O)c1cccc(N(Cc2cccnc2)c2ccc(OC(F)F)c(OC(F)F)c2)c1
inactive: [2] | [3] | [6] | [7] | [9] | [10] | [11] | [12] | [19] | [16]
active: [1] 27.7 µM | [4] 35.7 µM | [5] 14.7 µM | [8] 12.9 µM | [13] 6.66 µM

O=C(NS(=O)(=O)/C=C/c1ccccc1)c1ccc(F)cc1Cl
inactive: [1] | [2] | [3] | [4] | [5] | [6] | [7] | [8] | [9] | [11] | [14] | [16] | [20] | [17]
active: [12] 6.4 µM | [13] 22.3 µM | [18] 16.2 µM

CNS(=O)(=O)c1cc(C(=O)N2CCC(CCN3C4CCC3CC(n3c(C)nc5ccccc53)C4)(c3cccc(F)c3)CC2)c(Cl)cc1F (stereo unspecified)
active: [1] 5.18 µM | [2] 2.71 µM | [4] 6.99 µM | [6] 16.7 µM | [8] 30.9 µM | [12] 15.4 µM
inactive: [3] | [5] | [10] | [11] | [19] | [15] | [20] | [17]
